Compound activity (PubChem)
Only a selection was taken, and hits are over-represented in it overall.
IDE exosite inh: insulin-degrading enzyme (human) exo-site inhibition | P14735 | purified IDE, FL-6b probe fluorescence polarization; active compounds read low | z-score at 20 µM | 6.3% of 17,000 active | AID 1259349;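 active means z-score of -3 or lower, meaning strong loss of probe binding signal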;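 further: His-tagged human IDE residues 42-1019 made in E. coli with 30 nM FL-6b probe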
An asterisk follows results filed as active; ! = repeats disagree.

Screening N#C[C@H]1[C@@H](c2ccccc2-c2ccc(F)cc2)[C@@H](CO)N1c1ncc(-c2ccccc2)s1 returned IDE exosite inh 3.9.
CCC(=O)N1CC(=O)N2[C@H](CO)[C@H](c3ccc(C#Cc4cccc(OC)c4)cc3)[C@@H]2C1 was read as IDE exosite inh -8.7*.
For O=C(Cc1ccccn1)N1CC2(C1)[C@H](c1ccccc1)[C@H](CO)N2C(=O)c1ccncc1 the results were IDE exosite inh -4.5*.
COc1ccc(C#Cc2ccc([C@@H]3[C@H]4CN(S(=O)(=O)c5cn(C)cn5)CCCCN4[C@H]3CO)cc2)cc1 was read as IDE exosite inh 3.5.
`CCC(=O)N1[C@H](CO)[C@H](c2ccccc2)C12CN(C(=O)c1ccncc1)C2` gave IDE exosite inh 0.46.
`Cc1ccc(-c2ccc([C@@H]3[C@@H](CO)N4C(=O)CN(C(=O)c5cccnc5)C[C@H]34)cc2)cc1` gave IDE exosite inh -0.43.
For CCCC#Cc1ccc([C@@H]2[C@H]3CN(S(=O)(=O)Cc4ccccc4)CCCCN3[C@H]2CO)cc1 the results were IDE exosite inh 3.8.
For CN(C)C(=O)c1ccc(-c2ccc([C@H]3[C@@H](CO)N4CCCCN(C(=O)C5CC5)C[C@H]34)cc2)cc1 the results were IDE exosite inh 3.7.
COc1cccc(-c2ccc([C@H]3[C@H]4CN(C(=O)c5ccncc5)CC(=O)N4[C@H]3CO)cc2)c1 was read as IDE exosite inh 1.6.
Screening Cc1ccccc1-c1ccc(C2[C@@H]3CN(C(=O)c4ccc(F)cc4)C[C@H]2N3)cc1 (stereo partly specified) returned IDE exosite inh -10*!.
`N#C[C@H]1[C@H](c2ccc(-c3cccc(F)c3)cc2)[C@@H](CO)N1c1nc(-c2ccccc2)cs1` gave IDE exosite inh 0.24.
For CO[C@@H](CN(C)C(=O)c1ccccc1F)[C@H](C)CN([C@@H](C)CO)S(=O)(=O)c1ccc(F)cc1 the results were IDE exosite inh 1.4.
CC(=O)N1CCCCN2[C@@H](CO)[C@H](c3ccc(-c4ccc(C)cc4)cc3)[C@@H]2C1 was read as IDE exosite inh -0.57.
`Cc1ccccc1-c1ccc([C@H]2[C@H](CO)N3CCCCN(S(C)(=O)=O)C[C@@H]23)cc1` gave IDE exosite inh -4.6*.
COc1cccc(S(=O)(=O)Nc2ccc3c(c2)C(=O)N(C)[C@@H]2CC[C@@H](CC(=O)NCC4CCCCC4)O[C@@H]2CO3)c1 was read as IDE exosite inh -2.
O=C(Cc1ccccn1)N1CC(=O)N2[C@@H](CO)[C@H](c3ccc(-c4ccccc4)cc3)[C@@H]2C1 was read as IDE exosite inh -1.5.
Screening O=C1CN(Cc2ccc(F)cc2)C[C@@H]2[C@@H](c3ccc(-c4cccnc4)cc3)[C@@H](CO)N12 returned IDE exosite inh -0.31.
C[C@@H]1CCCCO[C@H](CN(C)S(=O)(=O)c2cn(C)cn2)[C@@H](C)CN([C@@H](C)CO)C(=O)c2cc(NC(=O)Nc3cccc4ccccc34)ccc2O1 was read as IDE exosite inh -0.62.
Screening CC(C)C#Cc1ccc([C@H]2[C@H]3CN(C(=O)c4ccccn4)CC(=O)N3[C@H]2CO)cc1 returned IDE exosite inh 2.6.
Screening CCCC#Cc1ccc([C@H]2[C@@H](C#N)N(C(=O)C3CC3)[C@H]2CO)cc1 returned IDE exosite inh -1.
For Cc1ccccc1-c1ccc([C@@H]2[C@@H](CO)N3C(=O)CN(C(=O)Cc4ccccn4)C[C@@H]23)cc1 the results were IDE exosite inh -20*.
For COCC(=O)N1CC2(C1)[C@H](c1ccc(-c3cccc(F)c3)cc1)[C@@H](CO)N2C(=O)C1CC1 the results were IDE exosite inh -0.39.
N#C[C@H]1[C@H](c2ccc(C#CC3CC3)cc2)[C@H](CO)N1S(=O)(=O)c1ccccc1 was read as IDE exosite inh 1.6.
For CC(C)(C)[S@](=O)N1Cc2cc(C(=O)NCC(F)(F)F)nc(-c3cccc(-c4cccc(F)c4)c3)c2[C@@H]1CCO the results were IDE exosite inh -0.59.
Screening O=C(Cc1ccncc1)N1C[C@@H]2N[C@H](C1)C2c1ccc(-c2ccccc2)cc1 (stereo partly specified) returned IDE exosite inh -3.1*.
Screening COc1ccccc1S(=O)(=O)N(C)C[C@H]1OCc2ccccc2-c2ccccc2C(=O)N([C@@H](C)CO)C[C@H]1C returned IDE exosite inh -0.39.
`COc1cc(CN2CC3(CN(C(=O)CN4CCOCC4)C3)c3c(n(C)c4cc(OC)ccc34)[C@H]2CO)cc(OC)c1` gave IDE exosite inh -0.49.
Screening CN1C(=O)c2cc(NC(=O)Cc3cccs3)ccc2OC[C@@H]2O[C@H](CC(=O)NCCc3ccncc3)CC[C@@H]21 returned IDE exosite inh 0.06.
Screening CCC(=O)N1CC2(C1)[C@@H](c1ccc(-c3cccc(C)c3)cc1)[C@@H](CO)N2S(C)(=O)=O returned IDE exosite inh -3.3*.
`COCC(=O)N1[C@H](CN(C)C(=O)c2ccncc2)[C@@H](c2ccccc2)[C@@H]1CO` gave IDE exosite inh 2.4.
Screening Cc1ccccc1-c1ccc([C@H]2[C@H]3CN(C(=O)c4ccncc4)CC(=O)N3[C@H]2CO)cc1 returned IDE exosite inh 0.38.
For OC[C@@H]1[C@@H](c2ccc(-c3cccnc3)cc2)[C@@H]2CN(CC3CC3)CCCCN12 the results were IDE exosite inh 1.1.
CCCC#Cc1ccc([C@@H]2[C@@H](CO)N3CCCCN(S(C)(=O)=O)C[C@H]23)cc1 was read as IDE exosite inh 2.2.
Screening Cc1cccc(-c2ccc([C@@H]3[C@H]4CN(C(=O)Cc5ccccn5)CC(=O)N4[C@H]3CO)cc2)c1 returned IDE exosite inh -15*.
Screening CCNC(=O)c1cc2c(c(-c3cccc(-c4cccnc4)c3)n1)[C@@H](CCO)N(S(C)(=O)=O)C2 returned IDE exosite inh 1.4.
Screening CN(C[C@@H]1[C@@H](c2ccccc2)[C@H](CO)N1CC1CC1)C(=O)c1ccc(F)cc1 returned IDE exosite inh 0.72.
For COc1ccc(-c2ccc([C@@H]3[C@H](CO)N4CCCCN(C(=O)c5ccc(F)cc5)C[C@@H]34)cc2)cc1 the results were IDE exosite inh 0.56.
`CCC(=O)N1CC(=O)N2[C@@H](CO)[C@@H](c3ccc(-c4ccccc4F)cc3)[C@@H]2C1` gave IDE exosite inh -5.6*.
OC[C@@H]1[C@@H](c2ccc(C#Cc3ccccc3)cc2)[C@@H]2CN(Cc3ccccn3)CCCCN12 was read as IDE exosite inh -8.6*.
For CCCC(=O)Nc1ccc2c(c1)OC[C@H](C)N(CC1CCOCC1)C[C@H](C)[C@@H](OC)CN(C)C2=O the results were IDE exosite inh -0.77.
For CN1CCN(C(=O)C[C@H]2CC[C@H]3[C@@H](COC[C@@H](O)CN3Cc3cccc(-c4ccncc4)c3)O2)CC1 the results were IDE exosite inh 0.81.
For O=C(C1CCOCC1)N1[C@H](CO)[C@@H](c2ccccc2)C12CN(Cc1cccc(Cl)c1)C2 the results were IDE exosite inh -0.59.
`Cn1cnc(S(=O)(=O)N2CCCCN3[C@H](CO)[C@@H](c4ccc(-c5cccc(F)c5)cc4)[C@@H]3C2)c1` gave IDE exosite inh -3.7*.
Screening C[C@H](NC(=O)C[C@H]1CC[C@@H]2[C@H](COC[C@H](O)CN2Cc2ccc(C(F)(F)F)cc2)O1)c1ccccc1 returned IDE exosite inh -1.3.
